According to PubChem BioAssay (NCATS):
Several values for one entry are separate records, joined by “and”; a condition that tells them apart may be missing. Identical values can stand only once. Entries after “also recorded” stand apart in the source; their conditions may differ. Records with an inconclusive call do not appear. Where a call stands in place of a potency, no number is given. Activity calls are given as the source filed them. Unless noted, the call rests on the fitted dose curve.

Experiments:
[1] = Cytotoxicity counterscreen for inhibitors of SARS-CoV-2 cell entry (AID 1645845); conditions: cell viability (SARS-CoV-2 entry assay cells); series mostly up to 57.1 µM; further: nearly all actives have a fitted effect of over 50% in size
Summary of the method: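 Counterscreen run in the same HEK293-ACE2 line as the pseudotyped-particle entry assay, without particles. Viability after 48 h at 37 C was read as ATP luminescence, scaled between cell-containing and cell-free wells.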

[2] = Primary qHTS to identify inhibitors of SARS-CoV-2 cell entry (AID 1645846); conditions: SARS-CoV-2 pseudovirus cell entry assay, luminescence; further: nearly all actives have a fitted effect of over 45% in size
Summary of the method: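 Using luciferase-reporting pseudoviruses carrying Wuhan-Hu-1 spike, the screen tracks entry into stably ACE2-expressing cells over 48 hr. Activity is expressed relative to spike particles versus particles lacking any fusion protein.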

[3] = molecular target: Papain (Carica papaya) (UniProt P00784); assay: Primary qHTS assay for inhibitors of the protease papain (AID 1645873; active means well fitted curve in the direction sought with a large enough effect; an effect the other way counts as inactive or inconclusive;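 further: papain turnover of Z-FR-AMC read as the AMC fluorescence gain over 10 min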); conditions: papain Z-FR-AMC cleavage, AMC fluorescence; series mostly up to 49.8 µM
[4] = Primary qHTS for inhibitors of nuclear receptor binding SET domain protein 2 (NSD2) in an isogenic RCH-ACV NSD2 p.E1099K mutant (9B) (AID 1645876; active means well fitted curve in the direction sought with a large enough effect; an effect the other way counts as inactive or inconclusive; further: nearly all actives have a fitted effect of over 70% in size); conditions: RCH-ACV (leukaemia line) NSD2 E1099K (9B) viability, CellTiter-Glo, 72 h; series mostly up to 44.9 µM
[5] = VSVG counterscreen qHTS to identify inhibitors of SARS-CoV-2 cell entry (AID 1645847); conditions: VSV-G pseudotyped particle entry, luciferase; series mostly up to 57.2 µM; further: nearly all actives have a fitted effect of over 65% in size; further: potency means the concentration at half of the fitted maximal effect
Summary of the method: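 Entry of VSV-G pseudotyped particles into human ACE2-expressing HEK293 cells was measured by luciferase luminescence 48 h after infection, with compound added 1 h beforehand.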

[6] = activity change, negative = inhibition: at 57.1 µM (top of the series) unless noted, series mostly up to 57.1 µM

Chain of Papain (Carica papaya) (P00784 whole entry, looked up, the tested form may be a part): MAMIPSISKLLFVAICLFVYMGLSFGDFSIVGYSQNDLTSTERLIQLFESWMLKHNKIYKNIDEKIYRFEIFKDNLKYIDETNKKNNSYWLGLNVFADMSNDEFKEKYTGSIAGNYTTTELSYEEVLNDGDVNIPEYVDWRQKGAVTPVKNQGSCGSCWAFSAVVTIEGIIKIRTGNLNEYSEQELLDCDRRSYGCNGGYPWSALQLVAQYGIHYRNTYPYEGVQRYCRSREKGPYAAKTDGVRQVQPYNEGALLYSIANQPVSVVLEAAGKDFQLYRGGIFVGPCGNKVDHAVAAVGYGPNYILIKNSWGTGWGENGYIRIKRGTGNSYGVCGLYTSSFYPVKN

For CC(C)Cn1cnc2c(N)nc3ccccc3c21, the Potency [1] was “inactive”, the Potency [2, 6] was “inactive” and the activity change, negative = inhibition [2, 6] was 0.431% [at 27.1 µM].
In the case of CCCCCN(C)CCC(O)(P(=O)(O)O)P(=O)(O)O, the outcome [1] is reported as “inactive [at 11.3 µM]; also recorded: inactive [at 5.25 µM]”, the activity change, negative = inhibition ([2]; at 5.25 µM (top of the series)) is reported as -11.4% and the activity change, negative = inhibition ([2]; at 11.3 µM (top of the series)) is reported as -30.6%. The outcome [3] was “inactive”.
In the case of NCCS(=O)(=O)O, the Potency [1] is reported as “inactive”, the Potency [2, 6] is reported as “inactive” and the activity change, negative = inhibition [2, 6] is reported as -2.14%.
In the case of CCC1(C)CC(=O)NC1=O (configuration not stated), the Potency [1] is reported as “inactive”, the Potency [2, 6] is reported as “inactive” and the activity change, negative = inhibition [2, 6] is reported as -9.22% [at 114 µM].
With Nc1ccn(C[C@@H](CO)OCP(=O)(O)O)c(=O)n1 the activity change, negative = cytotoxicity [1] was 2.99% [at 0.702 µM] (inactive) and 4.32% [at 11.3 µM] (inactive), the activity change, negative = inhibition [2, 6] was -18.8% [at 11.3 µM] and the outcome [2, 6] was “inactive [at 0.702 µM]”. The activity change, negative = viability loss [4] was -0.956% [at 9.23 µM] (inactive).
For CCS(=O)(=O)CCn1c([N+](=O)[O-])cnc1C, the Potency [2, 6] was “inactive”.
For COc1cccc2c1C(=O)c1c(O)c3c(c(O)c1C2=O)C[C@@](O)(C(=O)CO)C[C@@H]3O[C@H]1C[C@H](N)[C@@H](O)[C@H](C)O1, the Potency [1] was “inactive”, the activity change, negative = inhibition [2, 6] was -93.2% and -92.9% and the Potency [5] was 0.0961 µM (active).
In the case of NC(=O)c1cnccn1, the Potency [1] is reported as “inactive”, the Potency [2, 6] is reported as “inactive” and the activity change, negative = inhibition [2, 6] is reported as -28%.
For COc1ccc2cccc(CCNC(C)=O)c2c1, the Potency [1] was “inactive”, the Potency [2, 6] was “inactive” and the activity change, negative = inhibition [2, 6] was -31%.
With c1ccc2c(CC3=NCCN3)cccc2c1 the activity change, negative = inhibition [2, 6] was 0.334%.
With Cc1cc2c(cc1CC(=O)c1sccc1S(=O)(=O)Nc1onc(C)c1Cl)OCO2 the Potency [1] was “inactive”, the Potency [2, 6] was “inactive” and the activity change, negative = inhibition [2, 6] was -56.4%. The Potency [5] was “inactive”.
In the case of Cc1nc2ccc(CN(C)c3ccc(C(=O)N[C@@H](CCC(=O)O)C(=O)O)s3)cc2c(=O)[nH]1, the Potency [1] is reported as “inactive” and the Potency [5] is reported as 0.304 µM (active).
With c1ccc2sc(SSc3nc4ccccc4s3)nc2c1 the Potency [2, 6] was “inactive”.
For C[C@]12C=CC(=O)C=C1CC[C@@H]1[C@@H]2[C@@H](O)C[C@@]2(C)[C@H]1CC[C@]2(O)C(=O)CO, the Potency [1] was “inactive”, the Potency [2, 6] was “inactive” and the activity change, negative = inhibition [2, 6] was -3.66%. The Potency [5] was 13.6 µM (active).
With C[C@]12C=CC(=O)C=C1CC[C@@H]1[C@@H]2C(=O)C[C@@]2(C)[C@H]1CC[C@]2(O)C(=O)CO the Potency [1] was “inactive”, the Potency [2, 6] was “inactive” and the activity change, negative = inhibition [2, 6] was -11.4%.
For COc1ccc(C(=O)CC(=O)c2ccc(C(C)(C)C)cc2)cc1, the Potency [1] was “inactive”, the Potency [2, 6] was “inactive” and the activity change, negative = inhibition [2, 6] was -3.57%.
For CC(C)C[C@H](CN)CC(=O)O, the Potency [1] was “inactive”, the Potency [2, 6] was “inactive” and the Potency [4] was “inactive”.
For Nc1nc2[nH]cc(CCc3ccc(C(=O)N[C@@H](CCC(=O)O)C(=O)O)cc3)c2c(=O)[nH]1, the Potency [1] was “inactive” and the Potency [5] was 1.71 µM (active).
For CC(C)=CCC/C(C)=C/CC/C(C)=C/CCC(=O)OC/C=C(\C)CCC=C(C)C, the Potency [1] was “inactive” and the Potency [5] was 1.08 µM (active).
